From PubChem BioAssay (NCATS)
Results filed as inconclusive are left out. Active and inactive are the calls of the source. The call rests on the fitted dose curve; in most records, active means well fitted inhibition curve with a large enough effect; inconclusive means small, poorly fitted or top-dose-only effect; inactive means flat fitted curve, though single readings scatter.

Assay: P-glycoprotein substrates identified in KB-8-5-11 adenocarcinoma cell line, qHTS therapeutic library screen (AID 1346987); further: nearly all actives have a fitted effect of over 65% in size
Settings: KB-8-5-11 (P-gp overexpressing) viability, CellTiter-Glo, 72 h; series mostly up to 44.5 µM; activity change, negative = cytotoxicity: at the top concentration
Outline: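 Steps: plate 500 KB-8-5-11 cells/well in DMEM + 10% FCS (colchicine removed); pin compounds in dose-response; incubate 72 h, 37 degree C, 5% CO2; add CellTiter-Glo, 5 min; read luminescence.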
On the % scale 0 is the no-effect control and ±100 the full control effect; potency means the concentration at half of the fitted maximal effect.

Compound	activity change, negative = cytotoxicity	outcome	Potency
COc1ccc(C[C@@H](C)NC[C@H](O)c2ccc(O)c(NC=O)c2)cc1	-2.76% (inactive)		
C1CCN2CC3C[C@@H](CN4CCCC[C@@H]34)[C@H]2C1		inactive	
COC(=O)C1=CO[C@@H](O[C@@H]2O[C@H](CO)[C@@H](O)[C@H](O)[C@H]2O)[C@@H]2[C@@](C)(O)[C@@H](O)C[C@]12O	7.89% [at 17.3 µM] (inactive)		
COC(=O)c1cc(CN2CCN(C(=N)N)CC2)cc(C(=O)N2CCN(C(=O)c3ccc(C(=N)N)cc3)CC2)c1		inactive	
CC(NCc1ccc(OCc2cccc(F)c2)cc1)C(N)=O (centres undefined)	8.1% (inactive)		
COc1cc2c(cc1O)C1(OC)Cc3ccc4c(c3C1N(C)CC2)OCO4 (centres undefined)	4.82% (inactive)		
CC(=O)OCC1=C[C@H](O)[C@@H]2C(C(=O)O)=CO[C@@H](O[C@@H]3O[C@H](CO)[C@@H](O)[C@H](O)[C@H]3O)[C@H]12	4.62% [at 17.3 µM] (inactive)		
C[C@@H]1C(=O)O[C@H]2CC34[C@H]5C[C@@H](C(C)(C)C)C36[C@@H](OC(=O)[C@@H]6O)O[C@@]4(C(=O)O5)[C@]21O (some centres undefined)		inactive [at 17.3 µM]	
COC(=O)C1=CO[C@@H](O[C@@H]2O[C@H](COC(=O)/C=C/c3cc(OC)c(O)c(OC)c3)[C@@H](O)[C@H](O)[C@H]2O)[C@@H]2C(CO)=CC[C@H]12		inactive [at 17.3 µM]	
CC1NC(=O)C(Cc2c[nH]c3ccccc23)NC1=O (centres undefined)		inactive	
CC1C/C=C/C=C\CCCCC(O)C/C=C/C(=O)O1 (centres undefined)		inactive	
CO[C@H](C(=O)[C@@H](O)[C@@H](C)O)C1Cc2cc3cc(O[C@H]4C[C@@H](O[C@H]5C[C@@H](O)[C@H](O)[C@@H](C)O5)[C@@H](O)[C@@H](C)O4)c(C)c(O)c3c(O)c2C(=O)[C@H]1O[C@H]1C[C@@H](O[C@H]2C[C@@H](O[C@H]3C[C@](C)(O)[C@H](O)[C@@H](C)O3)[C@H](O)[C@@H](C)O2)[C@H](O)[C@@H](C)O1 (some centres undefined)	14% (inactive)		
CO[C@@H](Cc1ccc(OCCc2nc(-c3ccccc3)oc2C)c2ccsc12)C(=O)O		inactive	
O=C(O)C1CCCN1 (centres undefined)	5.89% (inactive)		
O=C(O)CCc1cc2ccoc2cc1O[C@@H]1O[C@H](CO[C@@H]2OC[C@](O)(CO)[C@H]2O)[C@@H](O)[C@H](O)[C@H]1O	2.92% [at 17.3 µM] (inactive)		
Cc1cc(C)c(S(=O)(=O)N(Cc2ccc(-c3cccc(S(C)(=O)=O)c3)cc2)Cc2ccc(C(F)(F)F)o2)c(C)c1	-11.5% (inactive)		
Cc1cn2c(N)c(Cl)cc(C(=O)NCC3CCN(CC(C)C)CC3)c2n1	-23.3% (inactive)		
CC(=O)c1c(C)cc(O[C@@H]2O[C@H](CO)[C@@H](O)[C@H](O)[C@H]2O)cc1O		inactive	
CC1CCC2(NC1)OC1C(=O)C3C4CCC5CC(O[C@@H]6O[C@H](CO)[C@@H](O)[C@H](O)[C@H]6O[C@@H]6O[C@@H](C)[C@H](O)[C@@H](O)[C@H]6O)CCC5(C)C4CCC3(C)C1C2C (some centres undefined)	8.48% [at 17.3 µM] (inactive)		
C=C1[C@@H]2[C@H]3OC(=O)C(=C)[C@@H]3CC[C@@](C)(O)[C@@H]2C[C@@H]1O[C@@H]1O[C@H](CO)[C@@H](O)[C@H](O)[C@H]1O		inactive [at 17.3 µM]	

Compound	activity change, negative = cytotoxicity	outcome	Potency
CCn1nnnc1NCc1ccc(C(C)C)cc1		inactive	
Cn1ccnc1CCOC(c1cc2nccc(C(=O)O)c2[nH]1)c1ccccc1Cl (centres undefined)		inactive	
NCc1c[nH]c(=S)n1C1CCc2c(F)cc(F)cc2C1 (centres undefined)	1.95% (inactive)		
CC1(C)O[C@]23C[C@H]1C[C@H](OC(=O)c1ccoc1)[C@]2(C)[C@@H](OC(=O)c1ccoc1)CCC3(C)O (some centres undefined)	1.91% [at 17.3 µM] (inactive)		
C[C@@H](Nc1cc(NS(=O)(=O)N2CCC2)nc(SCc2cccc(F)c2F)n1)[C@@H](O)CO		inactive	
CC1=C2C(=O)C=C(CO)[C@@H]2[C@H]2OC(=O)[C@H](C)[C@@H]2[C@@H](O)C1	6.88% (inactive)		
NCc1ccccc1CC(=O)N[C@@H]1C(=O)N2C(C(=O)O)=C(CSc3nnnn3CC(=O)O)CS[C@H]12	23.3% [at 17.3 µM] (inactive)		
CCc1nc(C(N)=O)c(Nc2ccc(N3CCC(N4CCN(C)CC4)CC3)c(OC)c2)nc1NC1CCOCC1			5.7 µM (active)
COc1ccc(/C=C/C(=O)O[C@@H]2[C@@H](O)[C@H](C)O[C@@H](OC3C4C=COC(O[C@@H]5O[C@H](CO)[C@@H](O)[C@H](O)[C@H]5O)C4C4(CO)OC34)[C@@H]2O)cc1OC (some centres undefined)		inactive [at 17.3 µM]	
COC1CC(=O)C23C(=O)NC(CC(C)C)C2C(C)C(C)=CC3/C=C(\C)CCC1O (centres undefined)	6.49% [at 17.3 µM] (inactive)		
COc1cc(O[C@@H]2O[C@H](CO)[C@@H](O)[C@H](O)[C@H]2O)c(CCC(=O)OC[C@H]2O[C@@H](Oc3cc(OC)c(C4OC(=O)C(C)(O)C4O)cc3CCC(=O)O)[C@H](O)[C@@H](O)[C@@H]2O)cc1C1OC(=O)C(C)(O)C1O (some centres undefined)		inactive [at 9.29 µM]	
Cc1coc2c1CC1OC1(C)CCC1OC1(C)C2 (centres undefined)		inactive	
C=C(C)C(=O)O[C@H]1C[C@@](C)(OC(C)=O)[C@@]2(O)CC[C@@](C)(O)[C@H](OC(C)=O)[C@@]23OC(=O)C(COC)=C13		inactive [at 17.3 µM]	
O=C(O)c1cc(O)c2cccc(O)c2c1O[C@@H]1O[C@H](CO)[C@@H](O)[C@H](O)[C@H]1O		inactive	
C=C1C(=O)OC2/C=C(\C)CC/C=C(\C(=O)O)CC/C=C(\C)CCC12 (centres undefined)	1.34% (inactive)		
CCOC(=O)N1CCC(NCCNC(=O)c2ccccc2C)CC1	6.24% (inactive)		
C/C=C1\[C@H](O[C@@H]2O[C@H](CO)[C@@H](O)[C@H](O)[C@H]2O)OC=C(C(=O)OC)[C@H]1CC(=O)OC		inactive [at 17.3 µM]	
CCCC(=O)O[C@]1(C(=O)COC(C)=O)CC[C@H]2[C@@H]3C[C@H](F)C4=CC(=O)C=C[C@]4(C)[C@@]3(F)[C@@H](O)C[C@@]21C	-4.62% (inactive)		
CC12CC34C=CC(=O)C(C)(CCC(=O)O)C3C(CC1C4)O2 (centres undefined)		inactive	
